Common to all, as to experiment: NCI-60 one-dose screen, 48 h (100 = growth as untreated, 0 = no growth, -100 = all killed)
Holding throughout (conditions): 10 µM unless noted

In assay [1] the test system is NCI-H226 lung.
In assay [2] the test system is NCI-H322M lung.
For assay [3], the system named is HOP-62 NSCLC.
Assay [4] concerns HOP-92 NSCLC.
Assay [5] has as its system NCI-H522 lung.
For assay [6], the system named is A549/ATCC NSCLC.
Assay [7] has as its system 786-0 renal.
In assay [8] the test system is COLO 205 colon.
The test system of assay [9] is NCI-H460 lung.

About 83,000 compounds went through this panel and 20% of them were active in at least one assay; those are over-represented in the sample as a whole.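 For each line, cells grew in 96-well plates with the test compound present at a single concentration for 48 hours.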 Unmarked numbers belong to inactive results. Active and inactive are the calls of the source. How the source made its calls: active means growth percent below 10; inactive means the rest.

As for `COC(=O)/C=C/c1cccc2c1C(=O)NC(C)(c1cc3ccccc3oc1=O)N2` (stereo not given), the growth was 63.1% in assay [1]; 93.7% in [2]; 72.4% in [3]; 50.7% in [4]; 62% in assay [5]; 67.9% in assay [6]. The results for the growth in assay [7] and in assay [8] were 58.9% and 63.1%, respectively.
As to `COc1ccc(/C=N/NC(=O)Cn2nc(Cc3ccc(OC)cc3)c3onc(C)c3c2=O)cc1`, the growth in assay [1] is 49.6%; in [3] it was 42.8%; in assay [9] it was 30.5%; in assay [4], -20% (active); in assay [5] it was 58.1%; in assay [6], 45.2%. In addition, the results for the growth in [7] and in [8] were -55.5% (active) and 55.7%, respectively.
`Cc1cccc(NC(=O)CN2CCN(c3ncnc4c3cnn4-c3ccccc3)CC2)c1`: the growth in [2] is 91.3%; in assay [3], 96.2%; in assay [9], 73%; in assay [4] it was 98.2%; in assay [5] it was -39.6% (active); in assay [6] it was 97%. The growth in assay [7] is 98.1%; in assay [8], 109%.
With `COC(=O)/C=C/c1cccc2c1C(=O)NC(C)(c1cc3cc4ccccc4cc3oc1=O)N2` (stereo not given), the growth in [1] was 30.5%; in assay [2], 68%; in [3], 33.7%; in [9] it was 23.1%; in assay [4], 47.1%; in assay [5] it was 52.9%. Besides, the growth in assay [6] is 26.9%; in assay [7], 83.9%; in [8], 53%.
Take `O=C(CSc1nc2ccccc2c(=O)[nH]1)NCCN1CCCCC1`: the growth was 95.7% in assay [1]; 94.8% in [2]; 106% in assay [3]; 101% in [4]; 90.6% in [5]; 100% in assay [6]. The growth in assay [7] is 102%; in assay [8] it was 99%.
In the case of `COc1ccc2[nH]cc(-c3cc(N)n4nc(-c5cn(C)c6ccccc56)cc4n3)c2c1`, the growth was -19.3% (active) in assay [1]; -66.4% (active) in assay [3]; -71% (active) in assay [4]; -75.9% (active) in assay [5]; -75.6% (active) in [6]; -87.6% (active) in assay [7].
With `O=C(c1ccccc1)c1ccc2nc(-c3ccc(F)cc3)[nH]c2c1`, the growth in [1] is 25.4%; in assay [2], 97.2%; in [3], 83.5%; in assay [4] it was 90.5%; in [5] it was -59.7% (active); in [6] it was 82.2%. Also, the growth is 39% in [7] and 85.8% in [8].
As to `C#CCOc1ccc(/C=N/Nc2nc(-c3cc4cc(OC)ccc4oc3=O)cs2)cc1OC`, the growth is 14.2% in assay [1]; 72.2% in assay [2]; 71.9% in assay [3]; 8.62% (active) in assay [9]; -0.0146% (active) in [4]; 10% in assay [6]. For the same molecule, the growth in [7] is 74.2%; in assay [8] it was 63.6%.
For the molecule `CCOC(=O)C1=C(N)N(c2ccccc2)C2=C(C(=O)CC(C)(C)C2)C1c1ccc(N2CCOCC2)cc1` (stereo not given), the growth in assay [2] is 99.1%; in assay [3], 102%; in assay [9], 106%; in assay [4], 87.7%; in assay [5] it was 89.4%; in assay [6], 103%. Besides, the values for the growth in assay [7] and in [8] were 87.7% and 108%, respectively.
For the molecule `Nc1nc(-c2ccccc2)c(N=Nc2ccc(Cl)cc2[N+](=O)[O-])s1`, the growth in [1] is 77.4%; in [2], 94.2%; in assay [3], 90.9%; in [4], 68%; in [6], 95.3%; in assay [7], 93.4%. In addition, the growth in [8] is 101%.
`CCOC(=O)C(N=Nc1ccc(S(=O)(=O)N=C(N)N)cc1)C(C)=O` (stereo not given): the growth in [2] was 107%; in [3] it was 119%; in [9], 109%; in assay [4], 99.9%; in [5] it was 95.2%; in [6] it was 107%. Also, the growth in assay [7] is 96.7%.

These data come from PubChem BioAssay (NCI).
